This is a sample that favours compounds with a hit; in the whole collection about 1.3% have one here.
TSHR antag = blocks TSH signaling through the human TSH receptor. P16473. 330,000 tested, 0.2% active. TSHR-expressing cells, TSH-stimulated cAMP HTRF, 2 h; stronger effect = lower value. activity change, negative = inhibition, % at 11.5 µM;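 active = activity change below a set negative limit, meaning inhibition stronger than a set level, cut at about -70% in these data; inconclusive = activity change between two set negative limits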
Target sequence (P16473 whole entry, looked up): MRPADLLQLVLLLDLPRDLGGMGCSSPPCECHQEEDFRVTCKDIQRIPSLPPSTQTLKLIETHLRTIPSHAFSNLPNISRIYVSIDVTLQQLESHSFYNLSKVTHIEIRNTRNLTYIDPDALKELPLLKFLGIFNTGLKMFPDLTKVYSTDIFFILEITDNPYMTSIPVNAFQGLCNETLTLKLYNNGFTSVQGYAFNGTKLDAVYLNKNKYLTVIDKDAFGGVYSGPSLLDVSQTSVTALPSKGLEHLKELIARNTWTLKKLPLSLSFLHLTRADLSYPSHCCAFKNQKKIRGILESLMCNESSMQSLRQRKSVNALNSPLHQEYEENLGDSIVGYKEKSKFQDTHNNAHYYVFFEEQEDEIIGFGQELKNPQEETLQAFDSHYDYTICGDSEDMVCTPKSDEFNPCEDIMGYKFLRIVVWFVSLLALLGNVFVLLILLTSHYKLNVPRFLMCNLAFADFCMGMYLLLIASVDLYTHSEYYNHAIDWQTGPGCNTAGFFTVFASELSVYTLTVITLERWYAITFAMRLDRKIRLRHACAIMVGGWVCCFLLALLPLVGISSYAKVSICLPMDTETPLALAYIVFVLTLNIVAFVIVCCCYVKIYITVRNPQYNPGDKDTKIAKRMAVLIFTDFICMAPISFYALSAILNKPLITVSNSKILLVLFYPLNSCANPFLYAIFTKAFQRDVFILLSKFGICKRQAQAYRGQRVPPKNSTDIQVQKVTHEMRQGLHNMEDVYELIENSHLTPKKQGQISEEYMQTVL
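Competitive HTRF cAMP read-out (cryptate anti-cAMP antibody, cAMP-d2; 30 min, room temperature) in freshly harvested TSHR cells. Compounds added before TSH at EC80 (4nM final), followed by 2 hours' incubation at 37 deg C.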
RXFP1 antag = RXFP1 (human) relaxin receptor antagonism. 350,000 tested, 0.59% active. activity change, negative = inhibition, % at 57.5 µM. HEK293-RXFP1, relaxin-stimulated cAMP HTRF, 30 min; stronger effect = lower value;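 active = activity change of -60% or lower, but not beyond a set lower limit; inconclusive = change between -60% and -40%, or beyond the set limit; inactive = change above -40%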
gsp antagonist = gsp mutant antagonism; AID 624288; 340,000 tested, 0.4% active; gsp-mutant cells, cAMP HTRF, 30 min; Potency, µM (titrated, usually from 76.9 µM), actives largely listed as inhibitors; calls by dose curve; cell line not stated here;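 note: intracellular cAMP measured with PDE inhibitor Ro 20-1724 present during compound exposure; nearly all actives have a fitted effect of over 65% in size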
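Cells, 2000/well, grown 16–24 h in DMEM 10% FBS with 0.5 mg/ml G418, then compounds plus […] (300 uM addition stock), 30 min at 37C. cAMP read by HTRF (cAMP-d2 and anti-cAMP antibody-K in lysis buffer) after 30 min RT.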
pAkt inh = blocks phosphorylation of Akt; Neuro2A IGF-stimulated pAkt S473 HTRF, 20 min; stronger effect = lower value; activity change, % for hits at 50 µM; 360,000 tested, 0.32% active; in the data active = activity change below about -80%; inconclusive = mostly about -51% to -80%
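Neuro2A cells (4,500/well, DMEM with 0.5% FBS) were treated with compound at a single 50 µM final concentration, stimulated with 6 nM IGF for 20 min at 37 °C, and lysed. Phospho-Akt Ser473 was read by HTRF as 665/615 ratio ×10^4.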
RXFP1 ag = activates the human relaxin receptor RXFP1; Q9HBX9; HEK293T-RXFP1 cAMP TR-FRET, 30 min; response scale: percent of porcine relaxin response, buffer zero; Potency, µM (top dose mostly 57.5 µM), hits mostly activators; 370,000 tested, 0.3% active; AID 2676; active = well fitted activation curve with a large enough effect; inconclusive = small, poorly fitted or top-dose-only effect; note: nearly all actives have a fitted effect of over 60% in size
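HEK293T cells stably expressing RXFP1 were pretreated with the PDE4 inhibitor Ro 20174, exposed to compounds for 30 min at 37C, lysed, and cAMP was read by TR-FRET. Data normalized to buffer (basal) and 29 nM porcine relaxin (100%).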
gsp agonist = agonists of gsp mutant (McCune-Albright syndrome) | gsp mutant cells, cAMP HTRF, 30 min | Potency, µM (titrated, usually from 76.9 µM), usual class: activators | 340,000 tested, 0.13% active | AID 624287; active = well fitted activation curve with a large enough effect; inconclusive = small, poorly fitted or top-dose-only effect, or another doubt; inactive = no such curve, though single readings can be large or run the other way; cell line not stated here;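 note: phosphodiesterase inhibitor Ro 20-1724 added with compounds to block cAMP breakdown; nearly all actives have a fitted effect of over 60% in size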
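Cells in DMEM/10% FBS with G418 were pretreated with compounds in DMSO plus […] (300 uM stock) for 30 min at 37C. cAMP was measured by HTRF (cAMP-d2 plus anti-cAMP antibody-K) after 30 min at room temperature.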
A number is an active result; [ ] = another dose, or the depositor's remark.

Cc1ccc(C(=O)Nc2nc(=O)n(C(=O)C3CC3)s2)cc1 was read as TSHR antag inactive, RXFP1 antag inactive, gsp antagonist inconclusive, pAkt inh inactive, RXFP1 ag inactive and gsp agonist inactive.
`O=C(NCc1cccc(Cl)c1)c1cnccn1` gave TSHR antag inactive, RXFP1 antag inactive, gsp antagonist inactive, pAkt inh -86%, RXFP1 ag inactive and gsp agonist inactive.
Screening Cn1cc(Br)c(C(=O)NC(=S)Nc2ccc(S(N)(=O)=O)cc2)n1 returned TSHR antag inactive, RXFP1 antag inactive, gsp antagonist inactive, pAkt inh inactive, RXFP1 ag inactive and gsp agonist inactive[15.4 µM].
For CCN(CC)c1ccc(NC(=O)CN2CCN(S(=O)(=O)c3ccc(C(C)C)cc3)CC2)cc1 the results were RXFP1 antag inactive and RXFP1 ag inactive.
For CCN1CCN(CCCNC(=O)c2cc3c(s2)-c2ccccc2OC3)CC1 the results were TSHR antag inactive, RXFP1 antag inactive, gsp antagonist inactive, pAkt inh inactive, RXFP1 ag inactive and gsp agonist inconclusive.
`Cc1ccc(-c2cn3cccnc3n2)cc1NC(=O)C(C)(C)Oc1ccc(Cl)cc1` gave RXFP1 antag inactive and RXFP1 ag inactive.
Screening COC(=O)c1ccc2c(=O)n(Cc3ccc4c(c3)OCO4)c(=S)[nH]c2c1 returned TSHR antag inactive, RXFP1 antag inactive, gsp antagonist inactive, pAkt inh inactive, RXFP1 ag inconclusive and gsp agonist inactive.
For CSc1ccc(C(=O)N2CCc3ccc(NC(=O)c4ccccn4)cc3C2)cc1 the results were TSHR antag inactive, RXFP1 antag -69, gsp antagonist 32µM, pAkt inh inactive, RXFP1 ag inactive and gsp agonist inactive.
CC(C)CCn1c(SCc2cccc(F)c2)nc2ccsc2c1=O was read as RXFP1 antag -76.5 and RXFP1 ag inactive.
O=C(Nc1ccccc1)c1cc(C2CCCN(C(=O)OCc3ccccc3)C2)on1 (stereo unspecified) was read as pAkt inh inactive.
CC(=O)c1cccc(NC(=O)c2ccc3c(c2)CCCC3)c1 was read as TSHR antag -131, RXFP1 antag inactive, gsp antagonist inactive, pAkt inh inactive, RXFP1 ag inactive and gsp agonist inactive.
`CS(=O)(=O)Nc1ccc(C2=NN(C(=O)C3CCCCC3)C(c3cccs3)C2)cc1` (stereo unspecified) gave TSHR antag inactive, RXFP1 antag inactive, gsp antagonist 25µM, pAkt inh inactive, RXFP1 ag inactive and gsp agonist inactive[15.4 µM].
Screening Cc1cc(C(=O)COC(=O)c2ccc(NC(=O)CC#N)cc2)c(C)n1CC(F)(F)F returned RXFP1 antag inactive, pAkt inh inactive and gsp agonist inactive.
Screening COc1ccc(-c2noc(CN(C)Cc3ccccc3)n2)c(OC)c1OC returned TSHR antag inactive, RXFP1 antag inactive, gsp antagonist inactive, pAkt inh inactive, RXFP1 ag inactive and gsp agonist inconclusive.
For C[C@@H]1CCC(=O)N(C[C@@H](C)CSc2ccccc2)CC1 the results were TSHR antag inactive, gsp antagonist inactive, pAkt inh inactive, RXFP1 ag inactive and gsp agonist inactive.
Cc1cccc2c1-c1sc(C(=O)NCCCN3CCCC(C)C3)cc1CO2 (stereo unspecified) was read as TSHR antag -75, RXFP1 antag inactive, gsp antagonist inactive, pAkt inh inactive, RXFP1 ag inactive and gsp agonist inconclusive.
Screening Cc1ccc(C(=O)Nc2nc(=O)n(C(=O)c3ccccc3C)s2)cc1 returned TSHR antag inactive, RXFP1 antag inactive, gsp antagonist 39.8µM, pAkt inh inactive, RXFP1 ag inactive and gsp agonist inactive.
Screening O=S(=O)(Nc1cc(S(=O)(=O)N2CCOCC2)ccc1NCC1CCCO1)c1ccccc1 (stereo unspecified) returned TSHR antag inactive, RXFP1 antag inactive, gsp antagonist inactive, pAkt inh inactive, RXFP1 ag inactive and gsp agonist inconclusive.
Screening O=C(Nc1ccc(N2CCN(C(=O)c3ccccc3F)CC2)cc1)c1cncc(Br)c1 returned TSHR antag inactive, RXFP1 antag -82, gsp antagonist inconclusive, pAkt inh inactive, RXFP1 ag inactive and gsp agonist inactive.
Cc1ccc(C(=O)Nc2sc(C(=O)N(C)C)c(C)c2C#N)cc1 was read as TSHR antag inactive, RXFP1 antag inactive, gsp antagonist inactive, pAkt inh inactive, RXFP1 ag inactive and gsp agonist inactive[15.4 µM].
Screening O=S1(=O)CCN2C(Cc3ccc(SC(F)F)cc3)=CSC2=N1 returned TSHR antag inactive, RXFP1 antag inactive, gsp antagonist 32µM, pAkt inh inactive, RXFP1 ag inactive and gsp agonist inconclusive.
For Cc1oc(-c2ccc(Cl)cc2)cc1-c1nn2c(-c3ccco3)nnc2s1 the results were TSHR antag inactive and RXFP1 ag inactive.
`COc1ccccc1C(=O)NNC(=O)c1nn(Cc2ccccc2)c(=O)c2ccccc12` gave TSHR antag inactive, RXFP1 antag inconclusive, gsp antagonist inactive, pAkt inh inactive, RXFP1 ag inactive and gsp agonist inactive[15.4 µM].
CC(C)CCn1c(SCc2ccc(F)cc2Cl)nc2ccsc2c1=O was read as RXFP1 antag inactive and RXFP1 ag inactive.
For c1ccc2sc(-c3ccc4c(c3)OCO4)nc2c1 the results were TSHR antag inactive, RXFP1 antag inactive, gsp antagonist inactive, pAkt inh -112%, RXFP1 ag inactive and gsp agonist inactive.
Screening O=C1CC(=Nc2ccccc2)NN1c1ccccc1 returned TSHR antag inactive, RXFP1 antag inactive, gsp antagonist 50µM, pAkt inh inactive, RXFP1 ag inactive and gsp agonist inactive.
For CCc1ccc(-c2nc(SCC(=O)NCC3CCCO3)c(-c3ccc(F)cc3)[nH]2)cc1 (stereo unspecified) the results were RXFP1 antag inactive and RXFP1 ag inactive.
`COc1ccc(C2(C)C(C#N)C(=O)NC(=O)C2C#N)cc1` (stereo unspecified) gave RXFP1 antag inactive, gsp antagonist inactive, pAkt inh inactive and gsp agonist inactive.
For COC(CNC(=O)c1ccc(Cn2c(=S)[nH]c3cc4c(cc3c2=O)OCO4)cc1)OC the results were TSHR antag inactive, RXFP1 antag -98.1, gsp antagonist inactive, pAkt inh inactive, RXFP1 ag inactive and gsp agonist inactive.
For Cc1sc2ncn(CC(=O)NCC(=O)N(C)Cc3ccccc3)c(=O)c2c1C the results were TSHR antag inactive, RXFP1 antag inactive, gsp antagonist inactive, pAkt inh inactive, RXFP1 ag inactive and gsp agonist 11µM.
For Cc1c(CC(=O)O)c(=O)oc2cc(OCc3nn[nH]n3)ccc12 the results were TSHR antag inactive, RXFP1 antag inactive, gsp antagonist inactive, pAkt inh -98.0%, RXFP1 ag inactive and gsp agonist inactive.
`Cc1ccc(C(=O)NCCNc2ncc(C(F)(F)F)cc2Cl)cc1[N+](=O)[O-]` gave TSHR antag -112.8, RXFP1 antag inactive, gsp antagonist inactive, pAkt inh inactive, RXFP1 ag inactive and gsp agonist inactive.

Source: PubChem
